High-throughput results: PubChem BioAssay, The Scripps Research Institute Molecular Screening Center
A selection: hits, their analogues and other compounds. The true share with any hit is near 4.1%.
UHRF1 binding – UHRF1 methyl-DNA binding inhibition; Q96T88; UHRF1 binding to methylated oligo, TR-FRET; inhibition, % at 4.4 µM; actives 0.75% (n = 370,000); AID 687016; in the data active means inhibition above about 21%;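 further: UHRF1 SRA domain binding a hemimethylated CpG hairpin DNA probe; 0% = median of test compound wells and 100% = reference inhibitor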
rCAG binder – binds r(CAG) RNA repeats. inhibition, % at 3 µM. r(CAG) RNA repeat, TO-PRO-1 dye displacement fluorescence. actives 1.3% (n = 370,000);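 active means inhibition above the plate cutoff, the mean of all test compounds on that plate plus 3 SD, cut at about 35% in these data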;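 further: 0% = DMSO alone and 100% = 100 µM mitoxantrone as full dye displacement; higher means more dye released from RNA so lower well fluorescence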
LEDGF integ inh – blocks HIV-1 LEDGF/p75-dependent DNA integration. TR-FRET IN-LEDGF/p75 DNA integration, Eu/Cy5. inhibition, % at 3.7 µM. actives 0.64% (n = 370,000). AID 743269;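 active means inhibition above the screen-wide mean plus 3 SD, cut at about 13% in these data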;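 further: signal is the Cy5 over europium emission ratio at 671 and 618 nm; 0% = plate median of compound wells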
MBD2 DNA inh – inhibitors of human MBD2 binding to methylated oligonucleotide; Q9UBB5; actives 0.31% (n = 370,000); TR-FRET; inhibition, % at 4.4 µM; in the data active means inhibition above about 13%
Target sequence (Q9UBB5 whole entry, looked up): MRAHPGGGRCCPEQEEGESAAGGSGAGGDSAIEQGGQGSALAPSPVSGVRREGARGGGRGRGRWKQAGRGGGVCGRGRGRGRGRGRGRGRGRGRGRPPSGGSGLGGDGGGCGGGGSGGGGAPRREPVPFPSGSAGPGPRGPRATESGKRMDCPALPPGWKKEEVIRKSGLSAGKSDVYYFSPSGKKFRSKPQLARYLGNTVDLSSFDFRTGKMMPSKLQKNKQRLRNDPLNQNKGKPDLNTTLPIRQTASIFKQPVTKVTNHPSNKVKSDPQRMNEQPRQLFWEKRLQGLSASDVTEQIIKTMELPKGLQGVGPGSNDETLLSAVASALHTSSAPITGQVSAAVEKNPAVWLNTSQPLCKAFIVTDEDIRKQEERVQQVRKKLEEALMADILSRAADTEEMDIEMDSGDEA
PRMT1 FP inh – inhibitors of human PRMT1; Q99873; recombinant PRMT1, activity-based probe fluorescence polarization; inhibition, % at 2.79 µM; actives 1.3% (n = 370,000); AID 652257;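 active means inhibition above about 21% made by adding two undisclosed values, limit read from the data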
ABHD5 PLIN5 PPI – blocks binding of human ABHD5 to perilipin-5 | Q00G26+Q8WTS1 | Split G. princeps luciferase complementation, luminescence, 4 h | inhibition, % at 4 µM | actives 0.78% (n = 360,000);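 active means inhibition above the mean inhibition across every tested compound plus 3 SD, cut at about 22% in these data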;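 further: 0% = DMSO only wells and the 100% control is not disclosed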
* = called active by the depositor.

`CCN(CC)C(=O)CC[C@@H]1CC[C@]2(CCCN(C(=O)c3ccno3)C2)O1` gave UHRF1 binding -1, rCAG binder 3, LEDGF integ inh 3, MBD2 DNA inh 6 and PRMT1 FP inh -1.
For CC(C)Oc1ccc2ccccc2c1CNC[C@H]1O[C@@H](n2cnc(C(N)=O)n2)[C@H](O)[C@@H]1O the results were UHRF1 binding 44*, rCAG binder -1, LEDGF integ inh 3, MBD2 DNA inh 6, PRMT1 FP inh -1 and ABHD5 PLIN5 PPI -3.
Screening Cc1ccc([C@H]2C(C#N)=C(N)Oc3cc(C)oc(=O)c32)o1 returned UHRF1 binding 0, rCAG binder 2, LEDGF integ inh 9, MBD2 DNA inh 1, PRMT1 FP inh 22* and ABHD5 PLIN5 PPI 10.
For CCC(=O)N(Cc1cc(=O)[nH]c2ccccc12)c1ccccc1C the results were UHRF1 binding 38*, rCAG binder -1, LEDGF integ inh 0, MBD2 DNA inh 2, PRMT1 FP inh 1 and ABHD5 PLIN5 PPI 4.
Screening CN(C)c1cccc2c(S(=O)(=O)NCC3CCN(C(=O)C(=O)c4cccs4)CC3)cccc12 returned UHRF1 binding 3, rCAG binder 10, LEDGF integ inh -4, MBD2 DNA inh 0 and PRMT1 FP inh 8.
C[C@@H](CO)N(Cc1cn(Cc2ccccc2)nn1)S(=O)(=O)c1ccc(F)cc1Br was read as UHRF1 binding 2, rCAG binder 1, LEDGF integ inh 0, MBD2 DNA inh -1 and PRMT1 FP inh -2.
Screening CCCCN1CC(COCc2ccccc2)Oc2cccc(Oc3ccc(OC)cc3)c2S1(=O)=O (configuration not stated) returned UHRF1 binding -2, rCAG binder 6, LEDGF integ inh 2, MBD2 DNA inh -1, PRMT1 FP inh -2 and ABHD5 PLIN5 PPI 2.
For O=C(CSc1nnc(-c2ccccc2)n1-c1ccc(Cl)cc1)Nc1ccc(OCc2ccccc2)cc1 the results were UHRF1 binding 0, rCAG binder 6, LEDGF integ inh 1, MBD2 DNA inh -2 and PRMT1 FP inh 1.
For CCOC(=O)N1CCN(C(=O)C[C@H]2C[C@@]3(C(=O)OC)C(=C[C@H](C(C)C)O[C@@H]3C3CC3)N(Cc3ccc(Cl)cc3Cl)C2=O)CC1 the results were UHRF1 binding 1, rCAG binder 4, LEDGF integ inh 9, MBD2 DNA inh -6 and PRMT1 FP inh -5.
Screening COc1cccc(/C=C/C(=O)NNC(=O)c2ccccc2)c1OC returned UHRF1 binding -3, rCAG binder -1, LEDGF integ inh 4, MBD2 DNA inh 6, PRMT1 FP inh -7 and ABHD5 PLIN5 PPI 3.
Screening N=c1cc(C2(O)CCCCC2)n2c(nc3ccccc32)s1 returned UHRF1 binding -1, rCAG binder 4, LEDGF integ inh 0, MBD2 DNA inh -6, PRMT1 FP inh 25* and ABHD5 PLIN5 PPI -5.
O=C(O)C1CCN(C(=O)c2cccc3ccccc23)CC1 was read as UHRF1 binding 30*, rCAG binder -1, LEDGF integ inh -1, MBD2 DNA inh -5, PRMT1 FP inh 0 and ABHD5 PLIN5 PPI -4.
Screening CCC(Cc1ccccc1)NCc1c(C(=O)O)c(C)n(Cc2ccccc2)c1C (configuration not stated) returned UHRF1 binding 30*, rCAG binder 0, LEDGF integ inh -9, MBD2 DNA inh -1, PRMT1 FP inh 5 and ABHD5 PLIN5 PPI 7.
Screening COCCCNC(=O)CSc1nnc(-c2ccncc2)n1-c1ccc(OC)cc1 returned UHRF1 binding 0, rCAG binder 0, LEDGF integ inh 1, MBD2 DNA inh -5 and PRMT1 FP inh 2.
For COc1cccc(CC2(CO)CCCN(Cc3ccc(CN4CCCCC4)s3)C2)c1 (configuration not stated) the results were UHRF1 binding 27*, rCAG binder -9, LEDGF integ inh -1, MBD2 DNA inh 2, PRMT1 FP inh 0 and ABHD5 PLIN5 PPI 4.
`O=C(O)COc1ccc(/C=N/NC(=O)c2ccc(-c3csc(Nc4ccc(Cl)cc4)n3)cc2)cc1` gave UHRF1 binding 21*, rCAG binder 14, LEDGF integ inh -2, MBD2 DNA inh 10, PRMT1 FP inh 3 and ABHD5 PLIN5 PPI -6.
Cc1nc(SCC(N)=O)[nH]c(=O)c1C was read as UHRF1 binding 1, LEDGF integ inh 0, MBD2 DNA inh 2 and PRMT1 FP inh 0.
Screening O=C(O)c1cccc(NC(=S)NC(NC(=O)c2ccccc2[N+](=O)[O-])C(Cl)(Cl)Cl)c1 (configuration not stated) returned UHRF1 binding -2, rCAG binder 20, LEDGF integ inh 0, MBD2 DNA inh -2, PRMT1 FP inh -5 and ABHD5 PLIN5 PPI 2.
`O=C(Nc1ccc(S(=O)(=O)Nc2ncccn2)cc1)c1ccc2ncsc2c1` gave UHRF1 binding 0, rCAG binder 9, LEDGF integ inh 4, MBD2 DNA inh 0, PRMT1 FP inh 24* and ABHD5 PLIN5 PPI -7.
`Cc1nc(NC(=O)CSc2nc(N)cc(N)n2)sc1C` gave UHRF1 binding -2, rCAG binder -4, LEDGF integ inh -1, MBD2 DNA inh -5, PRMT1 FP inh -3 and ABHD5 PLIN5 PPI -8.
For CCCCN1CC(COCc2ccccc2)Oc2cccc(Oc3ccc(SC)c(C)c3)c2S1(=O)=O (configuration not stated) the results were UHRF1 binding 23*, rCAG binder 4, LEDGF integ inh -2, MBD2 DNA inh 13 and PRMT1 FP inh 1.
CCCCNC(=O)C1CCCN1C(=O)Nc1cccc(C)c1 (configuration not stated) was read as UHRF1 binding 1, rCAG binder 2, LEDGF integ inh -2, MBD2 DNA inh 7 and PRMT1 FP inh -1.
`Cc1sc2ccccc2[n+]1CC(=O)c1ccccc1` gave ABHD5 PLIN5 PPI 15.
`O=C(/C=C/c1ccc2c(c1)OCO2)c1ccc(F)cc1` gave UHRF1 binding 0, rCAG binder 5, LEDGF integ inh -2, MBD2 DNA inh -3, PRMT1 FP inh -1 and ABHD5 PLIN5 PPI 22*.
Screening CCOc1ccc(S(=O)(=O)N2CCN(Cc3ccco3)CC2)cc1 returned UHRF1 binding 27*, rCAG binder 25, LEDGF integ inh 6, MBD2 DNA inh 7, PRMT1 FP inh 2 and ABHD5 PLIN5 PPI 1.
Screening Cc1ccc(NC(=O)CN2C(=O)S/C(=C\c3ccc(OCC(=O)O)c(Br)c3)C2=O)cc1 returned UHRF1 binding 0, rCAG binder 28, LEDGF integ inh -1, MBD2 DNA inh 1, PRMT1 FP inh 2 and ABHD5 PLIN5 PPI 2.
For CC1=NN(c2ccc(C(=O)O)cc2)C(=O)/C1=C/c1ccc(-c2ccccc2F)o1 the results were ABHD5 PLIN5 PPI -5.
O=C(COc1ccc(F)cc1)Nc1nnc(S(=O)(=O)N2CCCC2)s1 was read as UHRF1 binding 37*, rCAG binder 19, LEDGF integ inh -5, MBD2 DNA inh 0, PRMT1 FP inh 1 and ABHD5 PLIN5 PPI -7.
`COc1ccc(S(=O)(=O)Nc2ccc3c(c2)C(=O)N([C@@H](C)CO)C[C@@H](C)[C@H](CN(C)C(=O)CCCN(C)C)OCCCC[C@H](C)O3)cc1` gave UHRF1 binding 29*, rCAG binder 7, LEDGF integ inh -2, MBD2 DNA inh -4, PRMT1 FP inh 0 and ABHD5 PLIN5 PPI -3.
